FBPA coupling cs = qHTS Assay for Inhibitors of Fructose-1,6-bisphosphate Aldolase from Giardia Lamblia: Coupling assay counterscreen | coupling enzyme system counterscreen, AmpLite Red fluorescence | activity change, negative = inhibition, % at 58.2 µM, hits read low | 290,000 tested, 0.67% active | AID 2472, 2010; in the data active means activity change below about -30%
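Final compound at 57.5 uM, incubated 10 min at RT with coupling enzyme reagent (glyceraldehyde-3-phosphate), then 20 min with substrate and AmpLite Red detection. Fluorescence read at 525/598 nm; tests interference with the coupling assay, not aldolase inhibition.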
rTrxR1 inhibitor = qHTS Assay for Inhibitors of Mammalian Selenoprotein Thioredoxin Reductase 1 (TrxR1): qHTS. Thioredoxin reductase 1, cytoplasmic (Rattus norvegicus), O89049. recombinant rTrxR1, NADPH fluorescence consumption, selenite substrate. Potency, µM (top dose mostly 114 µM), most hits filed as inhibitors. 390,000 tested, 1% active; further: nearly all actives have a fitted effect of over 65% in size
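Rat TrxR1 (90 nM in the dispensed reagent) was pre-reduced with 400 uM NADPH for 5 min at room temperature, then incubated with compound for 15 min. After 400 uM selenite was added, NADPH fluorescence (Ex 340/Em 450 nm) was followed for 8 min.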
USP1 inh = Inhibitors of USP1/UAF1: Primary Screen. Ubiquitin carboxyl-terminal hydrolase 1 (Homo sapiens), O94782. recombinant USP1/UAF1, Ub-Rhodamine cleavage fluorescence. Potency, µM (series often up to 57.1 µM), actives largely listed as inhibitors. 390,000 tested, 0.23% active. AID 743255, 2014; further: nearly all actives have a fitted effect of over 60% in size
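In this screen, compounds sit with the deubiquitinase complex (1nM) for 15 min at room temperature before Ub-Rho is added at 150nM final. Fluorescence rise is then followed for 6 reads every 60 seconds.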
GALK inhibitor = qHTS Assay for Inhibitors of Human Galactokinase (GALK) | P51570 | Purified GALK, Kinase-Glo residual ATP luminescence | Potency, µM (top dose mostly 57.5 µM), hits mostly inhibitors | AID 1868, 2009 | 270,000 tested, 0.007% active
Target sequence (P51570 whole entry, looked up): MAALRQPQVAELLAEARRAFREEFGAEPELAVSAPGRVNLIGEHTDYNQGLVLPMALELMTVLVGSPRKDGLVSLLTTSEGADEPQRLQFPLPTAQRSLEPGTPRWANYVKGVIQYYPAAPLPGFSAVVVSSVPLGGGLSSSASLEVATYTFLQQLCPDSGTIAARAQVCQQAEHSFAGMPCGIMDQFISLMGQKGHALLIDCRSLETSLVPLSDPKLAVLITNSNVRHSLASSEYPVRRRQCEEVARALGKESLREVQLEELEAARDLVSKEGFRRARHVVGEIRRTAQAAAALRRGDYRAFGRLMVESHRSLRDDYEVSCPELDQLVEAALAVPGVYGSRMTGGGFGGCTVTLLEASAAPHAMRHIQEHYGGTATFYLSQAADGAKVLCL
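ATP-depletion format; final 35 uM ATP, 100 uM D-galactose, 5 nM enzyme; pH 8.0 HEPES/Mg2+ buffer; 60 min RT; luminescence read 10 min after detection reagent.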
TrxR1 substrate = qHTS Assay for Substrates of Mammalian Selenoprotein Thioredoxin Reductase 1 (TrxR1): qHTS; Thioredoxin reductase 1, cytoplasmic (Rattus norvegicus), O89049; purified TrxR1 substrate turnover, NADPH consumption readout; Potency, µM (highest dose often 114 µM); 390,000 tested, 0.01% active; AID 588456, 2011; further: nearly all actives have a fitted effect of over 50% in size
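Rat TrxR1, dispensed at 90 nM, was prereduced with 400 uM NADPH (final) for 5 min at ~22 deg C, then incubated with compound 15 min before 400 uM selenite. A first-read NADPH fluorescence drop versus no-compound background flagged substrates.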
Of the large screens only hits and unclear results are named; the others gave an inactive call. A selection: hits, their analogues and other compounds. The true share with any hit is near 1.5%. Unless noted, the call rests on the fitted dose curve; in most records, active means well fitted curve in the direction sought with a large enough effect; inconclusive means small, poorly fitted or top-dose-only effect, or another doubt; inactive means no such curve, though single readings can be large; an effect the other way counts as inactive or inconclusive.

O=C1C2C3C=CC(C4CC34)C2C(=O)N1/N=C/c1ccc(-c2ccc([N+](=O)[O-])cc2)o1 (stereo not given)	none
CN(C)c1cc(Cl)c2nonc2c1N	FBPA coupling cs -30, USP1 inh 32µM, GALK inhibitor inconclusive
O=C(OCc1nnc(-c2ccc(Cl)cc2)o1)c1ccc(O)cc1	none
CCOC(=O)C1CCN(Cc2c(O)ccc3ccccc23)CC1	rTrxR1 inhibitor inconclusive
O=S1(=O)CCOC[C@H](c2ccccc2)N1Cc1ccc(Cl)c(Cl)c1	none (no result: FBPA coupling cs, USP1 inh, GALK inhibitor)
Cc1ccc(SC[C@H](Cc2ccccc2)N2CC[C@@H](C(C)(C)C)CCC2=O)cc1	none (no result: FBPA coupling cs, USP1 inh, GALK inhibitor)
O=S(=O)(c1ccc2c(c1)OCO2)N1CCN(c2nc(-c3cccs3)nc3ccccc23)CC1	none (no result: FBPA coupling cs, USP1 inh, GALK inhibitor)
O=S(=O)(Nc1cc2nc3ccccc3nc2n1Cc1ccccc1)c1ccc(Cl)cc1	FBPA coupling cs -55.1, USP1 inh 25.1µM, TrxR1 substrate inconclusive
Cc1cccc(C(=O)N=c2c(C#N)cc3c(=O)n4cccc(C)c4nc3n2Cc2ccco2)c1	rTrxR1 inhibitor 6.31µM, USP1 inh inconclusive
O=C1C2C(C(=O)N1/N=C/c1ccc([N+](=O)[O-])o1)C1C=CC2C12CC2 (stereo not given)	rTrxR1 inhibitor 56µM
O=C1ON=C(c2ccccc2)/C1=C/c1ccc(O)cc1	rTrxR1 inhibitor 14µM
NC(=O)c1cc(N2C(=O)C=CC2=O)ccc1Cl	rTrxR1 inhibitor 1µM
O=C(Nc1ccncc1)c1cnn2c1NC(=C1CC1)C=C2C(F)F	none (no result: FBPA coupling cs, USP1 inh, GALK inhibitor)
Cc1ccccc1NC1=C/C(=N\S(=O)(=O)c2ccc(C(=O)O)cc2)c2ccccc2C1=O	FBPA coupling cs -43.9, USP1 inh 1.26µM, GALK inhibitor inconclusive
O=C1CC(Sc2nnnn2C2CCCCC2)C(=O)N1c1ccccc1 (stereo not given)	rTrxR1 inhibitor inconclusive
Cc1cc(O)c(C=Nc2ccc(Cl)cn2)c(=O)o1	rTrxR1 inhibitor inconclusive
O=[N+]([O-])c1ccc(Oc2cccc3cccnc23)c(Cl)c1	FBPA coupling cs -37.2
Oc1ccc(CN2CCCCC2)c2cccnc12	none
Cc1ccc(CNC(=O)[C@H](C)[C@H]2C[C@]2(C)[C@H](NC(=O)OCc2ccccc2)c2ccccc2)o1	rTrxR1 inhibitor 56.2µM (no result: GALK inhibitor)
COc1cc(C2Nc3cccc4cccc(c34)N2)cc(OC)c1OC(C)=O	rTrxR1 inhibitor 35.5µM, USP1 inh inconclusive
COc1ccc(NC(=O)N2CCc3nc(-c4ccccc4)c4c(c3C2)CO[C@@H](C)C4)cc1	none (no result: rTrxR1 inhibitor, USP1 inh, GALK inhibitor, TrxR1 substrate)
COc1cc2sc(C)nc2c2ccccc12	FBPA coupling cs -32
N#C/C(=C/c1ccc(Cl)cc1)c1nc(-c2ccc(Br)cc2)cs1	none (no result: FBPA coupling cs, GALK inhibitor)
CN1\C(=C/C=C/C=C/C=[N+](C)C)C(C)(C)c2ccccc21	rTrxR1 inhibitor inconclusive, USP1 inh 25.1µM
CC1(OC(=O)C2CCCC2)C(=O)C=C2C=C(c3ccsc3)N(Cc3ccc4c(c3)OCO4)C=C2C1=O (stereo not given)	none
COc1cc(Cl)nn(-c2ccccc2)c1=O	none
Cc1nc2c(ccc3c2ccc2nc(C)sc23)s1	none
CCC1(CC)Cc2ccccc2C2=C(C(=O)N3CCCCC3)C(=O)C(=O)N21	FBPA coupling cs -34
COc1cc2c(NC3CCN(C)CC3)nc(N3CCCN(C)CC3)nc2cc1OCCCCN	none (no result: FBPA coupling cs, USP1 inh, GALK inhibitor)
Cc1ncc2c(c1OC(=O)c1ccccc1)COC(C)(C)OC2	none
Cc1ccc(S(=O)(=O)N2CCN(c3nc(-c4cscn4)nc4ccccc34)CC2)cc1	none (no result: FBPA coupling cs, USP1 inh, GALK inhibitor)
Cn1nnnc1SC1CC(=O)N(c2ccccc2)C1=O (stereo not given)	rTrxR1 inhibitor 17.8µM
CC#CCN1c2ccccc2[C@]23C[C@@H](C(=O)OC)N(C(=O)COCc4ccccc4)C2=NC(C(=O)OC)=C(C(=O)OC)[C@H]13	none (no result: rTrxR1 inhibitor, USP1 inh, GALK inhibitor, TrxR1 substrate)
CC1(C)Cc2c(c(-c3ccco3)[nH]c(=O)c2C#N)CS1	FBPA coupling cs -43, rTrxR1 inhibitor inconclusive

Source: PubChem (National Center for Advancing Translational Sciences (NCATS))
